Screening data as filed in PubChem BioAssay.
SKKanGAS inh – inhibitors of SKKanGAS S. pyogenes growth in kanamycin (SK-promoter or general growth effect); BacTiter-Glo, 6 h; inhibition, % at 7.5 µM; 1.3% of 300,000 active; AID 1662;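 active = mean replicate score, as percent of positive control median, at least 50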;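 note: strain carries kanamycin resistance gene driven by streptokinase promoter and grows in 40 µg/ml kanamycin; loss of luminescence reflects streptokinase promoter inhibition or plain growth inhibition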
tim23-1 inh – tim23-1 yeast growth inhibition; S. cerevisiae tim23-1 growth, BacTiter-Glo luminescence, 24 h; inhibition, % at 20 µM; AID 463212; 1.3% of 330,000 active;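 active = growth inhibition of the mutant yeast at or above 50%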;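 note: temperature-sensitive mutant grown at 25 °C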
NALP1 yeast inh – NALP1 inhibition. 0.61% of 280,000 active. S. cerevisiae NALP1/ASC/caspase-1 growth, X-gal OD620, 72 h. inhibition, % at 10 µM; in the data active = inhibition mostly above about 24%, no sharp cut-off; inactive = mostly below about 32%
tim10-1 inh – growth inhibitors of tim10-1 mutant yeast; S. cerevisiae tim10-1 ts strain growth, BacTiter-Glo, 24 h; inhibition, % at 20 µM; 2.2% of 330,000 active;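 active = inhibition of at least 40%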;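 note: mutant grown at 25 °C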
TIM10 inh – inhibits growth of TIM10 yeast strain; S. cerevisiae TIM10 strain growth, BacTiter-Glo luminescence, 24 h; inhibition, % at 10 µM; 1.4% of 330,000 active; AID 463195;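 active = inhibition of 40% or more at the single tested concentration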;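 note: wild-type TIM10 isogenic control strain grown at permissive 25 °C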
PfHsp90 yeast 2 – inhibits growth of yeast expressing Plasmodium falciparum Hsp90; inhibition, % at 9.4 µM; S. cerevisiae expressing PfHsp90, BacTiter-Glo ATP, 48 h; yeast lacking PDR1 and PDR3 efflux regulators; 0.32% of 310,000 active;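 active = every replicate shows inhibition above about 80%, whatever the replicate mean, limit read from the data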
tim10-1 conf – tim10-1 yeast growth inhibition, confirmed; inhibition, % at 20 µM; 56% of 7,400 active; S. cerevisiae tim10-1 ts strain growth, BacTiter-Glo, 24 h; shares compounds with tim10-1 inh; AID 463213;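 active = inhibition of yeast growth at or above a set limit in either of two repeat tests at 20 µM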;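 note: tim10-1 mutant grown at permissive 25 °C to find synthetic lethal compounds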
TIM10 conf – TIM10 yeast growth inhibition, confirmed. shares compounds with TIM10 inh. S. cerevisiae tim10 strain growth, BacTiter-Glo luminescence, 24 h. inhibition, % at 10 µM. 63% of 4,600 active. AID 463215;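 active = inhibition of yeast growth at or above a set limit in either of two replicates at 10 µM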; note: this counterscreen used the strain with wild-type TIM10
Each line names hits and unclear results; the compound was inactive in the other large screens (follow-up assays come after a bar, where shown). This is a sample that favours compounds with a hit; in the whole collection about 4.8% have one here.

CCC(/C=C1\Sc2ccc(OC)cc2N1CC)=C\c1sc2ccc(OC)cc2[n+]1CCCS(=O)(=O)[O-]	tim10-1 inh 50.4, TIM10 inh 44.5 | tim10-1 conf 43.3 | TIM10 conf inactive
O=S(=O)(c1ccc(Br)c2nsnc12)N1CCOCC1	none
NC(=O)CCS(=O)(=O)c1ccc(Cl)cc1	none
Cc1ccc(-n2c(=O)c3c(n4cnnc24)-c2ccccc2CC32CCCCC2)cc1	none
Cc1cc(C)c2c(N)c(C(=O)N/N=C/c3cccs3)sc2n1	none (no result: NALP1 yeast inh, PfHsp90 yeast 2)
O=C(c1cc(-c2ccco2)on1)N1CCN(C(c2ccccc2)c2ccccc2)CC1	tim10-1 inh 62, TIM10 inh 67 | tim10-1 conf 62 | TIM10 conf 58
O=C(N1CCN=C1SCc1cccnc1)C12CC3CC(CC(C3)C1)C2	tim10-1 inh 45, TIM10 inh 45 | tim10-1 conf 40 | TIM10 conf 47
COc1ccc(OCCn2c(C)c(/C=N/n3cnnc3)c3ccccc32)cc1	none
S=C(NCCSCc1ccc(Cl)c(Cl)c1)Nc1ccccc1	SKKanGAS inh 52, tim10-1 inh 54, TIM10 inh 45 (no result: NALP1 yeast inh) | tim10-1 conf inactive | TIM10 conf inactive
CCCC(=O)NC(c1ccccc1Cl)c1c(O)ccc2ccccc12 (stereo not given)	none
Cc1cccc(CN2C(=O)[C@H]3Cc4c([nH]c5ccccc45)C(C)(C)N3C2=O)c1	tim10-1 inh 43.5, TIM10 inh 43.1 (no result: NALP1 yeast inh, PfHsp90 yeast 2) | tim10-1 conf 35.5 | TIM10 conf 35.0
COc1ccccc1-c1cc(C(F)(F)F)nc(S(=O)(=O)CCCC(=O)N2CCCCC2C)n1 (stereo not given)	tim10-1 inh 42.0, TIM10 inh 40.6 | tim10-1 conf inactive | TIM10 conf inactive
c1ccc(-n2nnc(-c3nccs3)n2)cc1	none (no result: NALP1 yeast inh)
COc1ncnc(NS(=O)(=O)c2ccc(N)cc2)c1OC	none (no result: SKKanGAS inh, NALP1 yeast inh)
CCOc1cc(-c2noc(N)c2C#N)cc(OCC)c1OCC	tim10-1 inh 67.7, TIM10 inh 67.0 | tim10-1 conf 60.8 | TIM10 conf 58.2
CCOC(=O)N1CCC(NC(=O)C(Cc2ccccc2)NC(=O)C2CCCCC2)CC1 (stereo not given)	none (no result: PfHsp90 yeast 2)
O=C(/C(=C/O)N=Nc1ccccc1Cl)c1ccccc1	tim10-1 inh 43, TIM10 inh 91 | tim10-1 conf inactive | TIM10 conf inactive
Cn1ncc(C(=O)Nc2ccc(Cl)cc2)c1C(F)(F)F	none
N#Cc1sc2nc(C3CC3)cc(-c3ccc(Cl)cc3)c2c1N	tim10-1 inh 43.5, TIM10 inh 43.7 | tim10-1 conf 35.8 | TIM10 conf inactive
Cc1ccc2cccc(NC(=S)NC(=O)c3c(Br)cnn3C)c2n1	none
CCOC(=O)c1cnc2ccc(OC)cc2c1Nc1ccc2c(c1)OCCO2	tim10-1 inh 56, TIM10 inh 43 | tim10-1 conf 48 | TIM10 conf inactive
Cc1noc2ncnc(Oc3ccc4ccccc4c3)c12	none (no result: PfHsp90 yeast 2)
O=C1OC(c2ccc(F)cc2)=C/C1=C\c1ccc([N+](=O)[O-])o1	SKKanGAS inh 68.4, tim10-1 inh 71.3, TIM10 inh 63.8 (no result: PfHsp90 yeast 2) | tim10-1 conf 41.0 | TIM10 conf 59.2
Cc1ccc(S(=O)(=O)N2CCC(C(=O)Nc3nnc(C)s3)CC2)cc1	none
O=C(/C=C/c1cccc(Cl)c1)Nn1c(-c2cccs2)nc2ccccc2c1=O	tim10-1 inh 45.2, TIM10 inh 42.7 | tim10-1 conf 36.2 | TIM10 conf inactive
COc1ccc(Cl)cc1N1C(=O)C2CCCN2C1c1ccc(F)cc1 (stereo not given)	none
CCN1CCN(c2cc(N3CCc4ccccc4C3)c(F)cc2[N+](=O)[O-])CC1	tim10-1 inh 41, TIM10 inh 41 | tim10-1 conf 32 | TIM10 conf inactive
COCCOC(=O)C1=C(C)N(c2ccccc2)C(=S)NC1c1ccccc1C(F)(F)F (stereo not given)	none
COc1ccccc1CNC(=O)CSc1nnc2c(Cl)cc(C(F)(F)F)cn12	none (no result: NALP1 yeast inh)
O=C(Nc1ccc2nc(-c3ccco3)[nH]c2c1)c1cccs1	TIM10 inh 65.5 | tim10-1 conf inactive | TIM10 conf inactive
COc1cccc(C(=O)NCCS(=O)(=O)NCc2cccs2)c1	none (no result: NALP1 yeast inh)
FC(F)Sc1ccc(NC(=S)NC2CCCCC2)cc1	tim10-1 inh 65, TIM10 inh 66 (no result: PfHsp90 yeast 2) | tim10-1 conf 67 | TIM10 conf 62
Cn1c(SCC(=O)Nc2ccccc2Br)nnc1-c1cnccn1	none
O=S(=O)(c1ccc(N2CCN(Cc3ccccc3)CC2)nc1)N1CCCC1	none (no result: SKKanGAS inh, NALP1 yeast inh)
COc1ccc(-c2cc(C(=O)N3CCN(C(c4ccccc4)c4ccccc4)CC3)no2)cc1OC	tim10-1 inh 51, TIM10 inh 56 | tim10-1 conf 60 | TIM10 conf 45
Cc1nc(-c2ccccn2)sc1C(=O)Nc1ccc(F)cc1F	none
N#C/C(=C/c1ccc2c(c1)OCO2)C(=O)NCCc1c[nH]c2ccccc12	tim10-1 inh 63, TIM10 inh 63 | tim10-1 conf 58 | TIM10 conf 56
COCCNC(=S)NC(=O)c1ccc(C(C)(C)C)cc1	none
O=[N+]([O-])c1ccc(F)cc1OCc1nc(-c2cccs2)no1	none (no result: tim23-1 inh, tim10-1 inh, TIM10 inh)
CC(C1CC1)N(Cc1ccccc1)C(=S)Nc1cccc(C(F)(F)F)c1 (stereo not given)	tim10-1 inh 49, TIM10 inh 53 | tim10-1 conf 48 | TIM10 conf inactive
CCc1ccccc1NC(=S)/N=C(\N)Nc1nc(C)c2cc(C)ccc2n1	tim10-1 inh 45.0, TIM10 inh 44.1 | tim10-1 conf inactive | TIM10 conf inactive
N#C/C(=C\c1ccc(F)cc1)C(=O)NC1CCS(=O)(=O)C1 (stereo not given)	none
Cc1ccc(C(=O)Oc2cc(N)n(S(=O)(=O)c3ccc(C)cc3)n2)cc1	none
Cc1cnc(C(=O)Nc2ccc(F)c(F)c2)cn1	none
CCNC(=O)CSc1nnc(CN2CCCCCC2=O)n1-c1ccccn1	none
Cc1nnc(-c2ccccc2)nc1N1CCOCC1	none
COc1ccc(-c2cn3cc(C)ccc3n2)cc1OC	tim10-1 inh 49.9, TIM10 inh 67.4 | tim10-1 conf 42.9 | TIM10 conf 59.7
N/C(CCS(=O)(=O)c1ccc(Cl)cc1)=N\OC(=O)c1ccccc1Cl	tim10-1 inh 61.7, TIM10 inh 51.4 | tim10-1 conf 70.7 | TIM10 conf 50.5
COc1ccc2[nH]c3c(=O)n4c(nc3c2c1)SCC4	tim10-1 inh 45, TIM10 inh 40 | tim10-1 conf 37 | TIM10 conf inactive
CCOC(=O)N/N=C\c1ccc(-c2cc(Cl)ccc2Cl)o1	tim10-1 inh 44, TIM10 inh 41 | tim10-1 conf 34 | TIM10 conf 35
O=C(Nc1ccc(F)cc1)c1cccc2c1C(=O)N(Cc1ccccn1)C2	tim10-1 inh 68, TIM10 inh 44 (no result: SKKanGAS inh) | tim10-1 conf 65 | TIM10 conf inactive
